Laboratory results reported in PubChem BioAssay AID1159580 (chemical genetic matrix, 2015).
The campaign covered roughly 5,500 compounds. About 2,000 (36%) were called active. Another 18% or so got no clear call; they are omitted. Cut-off read from the data, not from the text of the source: active = normalized growth mostly below about 0.91 (no sharp cut-off); inconclusive = no clear call, values can overlap the other calls; inactive = mostly above about 0.92. This is one part of the list.

Assay: chemical genetic growth profiling, strain panel (AID 1159580);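 note: tested at 20 µM; growth read once vehicle control cultures reached saturation at 30 °C; 1 = growth at the plate median or of vehicle wells; lower values mean less growth of the strain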
Conditions: S. cerevisiae deletion strains, growth OD

Measured: normalized growth

CC(=O)C(Sc1nc2ccccc2s1)C(C)=O
active: locus YER123W, strain YCK3, hits give low values 0.595 | locus YGR092W, strain DBF2, hits give low values 0.343 | locus YHR030C, strain SLT2, hits give low values 0.63 | locus YJL157C, strain FAR1, hits give low values 0.68 | locus YKL067W, strain YNK1, hits give low values 0.694 | locus YLR113W, strain HOG1, hits give low values 0.591 | locus YNL006W, strain LST8, hits give low values 0.901 | locus YNL183C, strain NPR1, hits give low values 0.561 | locus YPL256C, strain CLN2, hits give low values 0.6
inactive: locus YAR019C, strain CDC15, hits give low values 0.896 | locus YBL105C, strain PKC1, hits give low values 0.919 | locus YBR135W, strain CKS1, hits give low values 0.915 | locus YBR136W, strain MEC1, hits give low values 0.923 | locus YBR160W, strain CDC28, hits give low values 0.909 | locus YDL017W, strain CDC7, hits give low values 0.919 | locus YDL028C, strain MPS1, hits give low values 0.906 | locus YDL101C, strain DUN1, hits give low values 0.979 | locus YDL108W, strain KIN28, hits give low values 0.93 | locus YDL132W, strain cdc53, hits give low values 0.91 | locus YDL214C, strain PRR2, hits give low values 0.713 | locus YDR052C, strain DBF4, hits give low values 0.916 | locus YDR054C, strain cdc34, hits give low values 0.906 | locus YDR226W, strain ADK1, hits give low values 0.937 | locus YDR477W, strain SNF1, hits give low values 0.778 | locus YER133W, strain GLC7, hits give low values 0.812 | locus YFL009W, strain cdc4, hits give low values 0.892 | locus YFL029C, strain CAK1, hits give low values 0.9 | locus YFR003C, strain YPI1, hits give low values 0.926 | locus YFR019W, strain FAB1, hits give low values 0.836 | locus YFR028C, strain CDC14, hits give low values 0.922 | locus YGR040W, strain KSS1, hits give low values 0.798 | locus YGR052W, strain FMP48, hits give low values 0.667 | locus YHR079C, strain IRE1, hits give low values 0.547 | locus YHR082C, strain KSP1, hits give low values 0.785 | locus YHR205W, strain SCH9, hits give low values 0.948 | locus YIL147C, strain SLN1, hits give low values 0.921 | locus YJL095W, strain BCK1, hits give low values 0.521 | locus YJL128C, strain PBS2, hits give low values 0.918 | locus YJR016C, strain ILV3, hits give low values 0.916 | locus YJR066W, strain TOR1 (second series), hits give low values 0.795 | locus YJR066W, strain TOR1, hits give low values 0.682 | locus YKL048C, strain ELM1, hits give low values 0.929 | locus YKL101W, strain HSL1, hits give low values 0.866 | locus YKL193C, strain SDS22, hits give low values 0.907 | locus YKL203C, strain TOR2, hits give low values 0.879 | locus YLR133W, strain CKI1, hits give low values 0.765 | locus YLR403W, strain SFP1, hits give low values 0.764 | locus YML070W, strain DAK1, hits give low values 0.699 | locus YMR001C, strain CDC5, hits give low values 0.91 | locus YMR205C, strain PFK2 (second series), hits give low values 0.749 | locus YMR277W, strain FCP1, hits give low values 0.892 | locus YNL020C, strain ARK1, hits give low values 0.739 | locus YNL161W, strain CBK1, hits give low values 0.906 | locus YNL207W, strain RIO2, hits give low values 0.937 | locus YNL222W, strain SSU72, hits give low values 0.907 | locus YNL307C, strain MCK1 (second series), hits give low values 0.807 | locus YOL078W, strain AVO1, hits give low values 0.908 | locus YOL136C, strain PFK27, hits give low values 0.694 | locus YOR061W, strain CKA2, hits give low values 0.752 | locus YOR119C, strain RIO1, hits give low values 0.827 | locus YOR231W, strain MKK1, hits give low values 0.591 | locus YOR329C, strain SCD5, hits give low values 0.925 | locus YPL031C, strain PHO85, hits give low values 0.729 | locus YPL153C, strain RAD53, hits give low values 0.734 | locus YPL204W, strain HRR25, hits give low values 0.757 | locus YPL209C, strain IPL1, hits give low values 0.914 | locus YPR025C, strain CCL1, hits give low values 0.916 | locus YPR106W, strain ISR1, hits give low values 0.945 | locus YPR111W, strain DBF20, hits give low values 0.946 | strain NNK1, hits give low values 0.948 | strain TSCII, hits give low values 0.891
